# Records with an inconclusive call do not appear. Activity calls are given as the source filed them. Rule for the calls: active = hit-call score of the fitted dose curve at least 0.9, where 1 is the maximum; inconclusive = response in the unintended direction; inactive = score below 0.9.
# Read-out: Cytochrome P450 2C19 (Homo sapiens) (UniProt P33261)
# Assay: CLD_CYP2C19_24hr: CellzDirect (CLD) Gene Expression Assay for xenobiotic metabolism (CYP2C19) at 24 hours (AID 2283687);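 note: activity means mRNA induction above DMSO vehicle baseline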
# Method: CLD_24hr is a cell-based, multiplexed-readout assay that uses hepatocyte, a human liver primary cell, with measurements taken at 24 hours after chemical dosing in a 96-well plate.CLD_CYP2C19_24hr is one of 16 assay component(s) measured or calculated from the CLD_24hr assay. It is designed to make measurements of mRNA induction, a form of inducible reporter, as detected with chemiluminescence signals by Quantitative Nuclease Protection Assay (qNPA) technology.Data from the assay component CLD_CYP2C19_24hr was analyzed at the endpoint, CLD_CYP2C19_24hr, in the positive analysis fitting direction relative to DMSO as the negative control and baseline of activity. Using a type of inducible reporter, gain-of-signal activity can be used to understand changes in the reporter gene as they relate to the gene CYP2C19. Furthermore, this assay endpoint can be referred to as a primary readout. To generalize the intended target to other relatable targets, this assay endpoint is annotated to the cyp intended target family, where subfamily is xenobiotic metabolism.
# Human hepatocyte cultures were treated daily for two consecutive days with fresh dosing solutions containing appropriate concentrations of the 320 ToxCast chemicals (chemical identities were blinded to CellzDirect and other ToxCast collaborators), vehicle control (0.2% DMSO), and positive control inducers as summarized in Table 1. Due to the large number of treatment groups and chemicals examined, the ToxCast chemicals were divided into two groups (spanning two independent cultures of hepatocytes from separate donor preparations (Hu778: ToxCast plates 1 and 2; Hu776: ToxCast plates 3 and 4). Each preparation of human hepatocyte cultures was treated with respective vehicle control, medium only control, set of six positive controls/reference chemicals for the five hepatic receptor pathways, and a subset of eight of the ToxCast chemicals (indoxacarb, pyrithiobac-sodium, norflurazon, cyhalofop-butyl, methomyl, thiram, acetochlor, and propiconazole). These replicate data, coupled with internal replicates designed within the blinded ToxCast chemical library, provided additional data to evaluate interindividual differences between hepatocyte preparations and their potential impact on chemical profiles.Cell morphology and integrity were evaluated using phase-contrast microscopy as an indicator of hepatocyte cell health (Tyson & Green, 1987). Cultures for each treatment group (i.e., media, vehicle [0.2% DMSO], positive control inducers [multiple concentrations], and the ToxCast chemicals [multiple concentrations]) were observed and cell morphology was assessed relative to vehicle control cultures at each harvest time point (0, 6, 24, or 48 h). […] Images were evaluated at the conclusion of the study to assess changes in cell integrity and account for the effects of chemical exposure on uncharacteristic changes in concentration-dependent gene expression profiles. The results from these determinations of apparent cytotoxicity were annotated (yes/no) alongside the corresponding qNPA data for reference.At the conclusion of each treatment period, hepatocyte cultures (96-well) were washed with 1 volume of HBSS, lysed by addition of 25 ul ArrayPlate lysis buffer (HTG, Tucson, AZ), and 70 ul/well of Denaturation Oil, denatured by incubation at 95C for 10 min, and frozen at approximately -70C until analysis by nuclease protection assay (qNPA) (Roberts et al., 2007). For qNPA analysis, cell lysates were thawed at 50C for approximately 30 min, qNPA probes were added, and samples were incubated at 95C for 10 min to begin the detection process by denaturing the target RNA, dissociating the duplexes and secondary structure hybridization. At the conclusion of the hybridization period, S1 nuclease reagent was added to each sample to digest all nonprotected nucleotides at 50C for 60-90 min. […]
# Sequence of Cytochrome P450 2C19 (Homo sapiens) (P33261 whole entry, looked up): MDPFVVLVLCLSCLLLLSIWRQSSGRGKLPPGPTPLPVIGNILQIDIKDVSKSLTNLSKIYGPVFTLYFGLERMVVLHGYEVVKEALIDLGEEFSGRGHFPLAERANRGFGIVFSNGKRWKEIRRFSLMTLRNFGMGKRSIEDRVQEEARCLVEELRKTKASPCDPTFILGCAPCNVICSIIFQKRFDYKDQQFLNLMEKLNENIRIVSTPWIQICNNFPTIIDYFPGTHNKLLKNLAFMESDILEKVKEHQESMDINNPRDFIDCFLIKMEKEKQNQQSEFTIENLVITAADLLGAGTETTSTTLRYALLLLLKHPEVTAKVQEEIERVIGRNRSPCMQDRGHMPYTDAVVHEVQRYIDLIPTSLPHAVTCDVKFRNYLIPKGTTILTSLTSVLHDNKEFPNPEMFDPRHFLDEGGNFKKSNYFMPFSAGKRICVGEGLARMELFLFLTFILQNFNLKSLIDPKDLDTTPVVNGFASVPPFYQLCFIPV
row,SMILES,outcome
1,COc1cc(OC)nc(NC(=O)NS(=O)(=O)c2ncccc2OCC(F)(F)F)n1,inactive
2,N#CN=C1SCCN1Cc1ccc(Cl)nc1,inactive
3,Nc1c(Cl)c(Cl)nc(C(=O)O)c1Cl,inactive
4,Cc1cnc(C2=NC(C)(C(C)C)C(=O)N2)c(C(=O)O)c1 (stereo unspecified),inactive
5,CS(=O)(=O)c1ccc(C(=O)C2C(=O)CCCC2=O)c([N+](=O)[O-])c1,inactive
6,COc1cc(Cl)c(OC)cc1Cl,inactive
7,CC(C)(C)C(=O)C(Oc1ccc(Cl)cc1)n1cncn1 (stereo unspecified),inactive
8,O=C(O)c1c(Cl)ccc2cc(Cl)cnc12,inactive
9,CCCCOCN(C(=O)CCl)c1c(CC)cccc1CC,inactive
10,CC1(C)C(C=C(Cl)Cl)C1C(=O)OC(C#N)c1cccc(Oc2ccccc2)c1 (stereo unspecified),inactive
11,CCN(CC)C(=O)C(C)Oc1cccc2ccccc12 (stereo unspecified),inactive
12,Clc1cccc(C(Cl)(Cl)Cl)n1,inactive
13,COP(=O)(OC)O/C(C)=C/C(=O)N(C)C,inactive
14,CC(C)Oc1cccc(NC(=O)c2ccccc2C(F)(F)F)c1,inactive
15,CNC(=O)N(C)c1nnc(C(C)(C)C)s1,inactive
16,CC(C)C1(C)N=C(c2ncccc2C(=O)O)NC1=O (stereo unspecified),inactive
17,CS(=O)(=O)c1cc(C(F)(F)F)ccc1C(=O)c1cnoc1C1CC1,inactive
18,O=C1C2CC=CCC2C(=O)N1SC(Cl)(Cl)Cl (stereo unspecified),inactive

row,SMILES,outcome
1,O=c1n(Cl)c(=O)n(Cl)c(=O)n1Cl,inactive
2,CC1(C)CON(Cc2ccccc2Cl)C1=O,inactive
3,CSC(=O)c1c(C(F)F)nc(C(F)(F)F)c(C(=O)SC)c1CC(C)C,inactive
4,COC(=O)NS(=O)(=O)c1ccc(N)cc1,inactive
5,CCSC(=O)N1CCCCCC1,inactive
6,Nc1c(Cl)c(F)nc(OCC(=O)O)c1Cl,inactive
7,CC(C)N1C(=O)c2ccccc2NS1(=O)=O,inactive
8,C=C(C)CN(CC)c1c([N+](=O)[O-])cc(C(F)(F)F)cc1[N+](=O)[O-],inactive
9,CCCC(=NOCC)C1=C(O)CC(CC(C)SCC)CC1=O (stereo unspecified),inactive
10,CC(C)=CC1C(C(=O)OCc2coc(Cc3ccccc3)c2)C1(C)C (stereo unspecified),inactive
11,CN=C=S,inactive
12,CCCN(CC)CC1COC2(CCC(C(C)(C)C)CC2)O1 (stereo unspecified),inactive
13,CCNC(=O)NC(=O)C(C#N)=NOC,inactive
14,O=P(O)(O)CCCl,inactive
15,COCC(=O)N(c1c(C)cccc1C)C(C)C(=O)OC (stereo unspecified),inactive
16,C=CCOC(=O)C(C)(C)OC(=O)c1cc(-n2c(=O)cc(C(F)(F)F)n(C)c2=O)ccc1Cl,inactive
17,Cc1c(COC(=O)[C@@H]2[C@H](/C=C(\Cl)C(F)(F)F)C2(C)C)cccc1-c1ccccc1,inactive
18,Cc1nc(N(C)C)nc(OC(=O)N(C)C)c1C,inactive

# From PubChem BioAssay (EPA / NIEHS)
